Test system: CDKL1
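Further: kd values determined as follow-up on hits from a single-replicate KINOMEscan panel screen.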

Row | Compound | Kd [µM]
1 | Cc1ccc(NC(=O)Nc2ccc(Cl)c(C(F)(F)F)c2)cc1-c1ccc(C(=O)Nc2ccncc2)cc1 [GSK1398470] | > 10
2 | COc1ccc(Nc2nccc(N3CCC(NC(=O)C(C)c4ccc(Cl)cc4)C3)n2)cc1 (stereo not shown) [GSK1379735] | > 10
3 | Cn1cnc2c(N)ncnc21 [SKF-97623] | > 10
4 | CNC(=O)c1ccc(C)c(-n2c(C)cc(OCc3ccc(F)cc3F)c(Br)c2=O)c1 | > 10
5 | NS(=O)(=O)c1cccc(N/C=C2\C(=O)Nc3ccc(S(=O)(=O)Cc4c(Cl)cccc4Cl)cc32)c1 [GSK398099] | > 10
6 | Cn1cncc1C(=O)NC1CCN(c2ccnc(Nc3ccc(F)cc3)n2)C1 (stereo not shown) [GSK1379717] | > 10
7 | Cn1cncc1-c1cc2c(Nc3ccc(OCc4ccccc4)cc3)ncnc2cn1 [GW281179] | > 10
8 | Cc1c(Cn2c(C)c(C)n3c(=O)cc(N4CCOCC4)nc23)cccc1C(F)(F)F [GSK2328680] | > 10

Test system: CDKL2

Row | Compound | Kd [µM]
9 | O=C(Nc1n[nH]c2nc(-c3cccs3)c(Br)cc12)C1CC1 [SB-735297] | 0.14
10 | O=C(Nc1n[nH]c2nc(-c3cccs3)c(Br)cc12)C1CCCC1 [SB-743341] | 0.33
11 | O=C(Nc1n[nH]c2cc(-c3ccsc3)ccc12)C1CC1 [SB-732932] | 0.1
12 | COC(=O)c1cccc(NC(=O)NC2CCN(c3ccnc(Nc4ccc(F)cc4)n3)C2)c1 (stereo not shown) [GSK1379725] | 0.68

Test system: CHEK1

Row | Compound | Kd [µM]
13 | COC(=O)C(Cc1ccccc1)NC(=O)NC1CCN(c2ccnc(Nc3ccc(F)cc3)n2)C1 (stereo not shown) [GSK1379714] | > 10
14 | COc1ccc(Nc2nccc(-c3ccc(NC(=O)c4cc5cc(F)ccc5[nH]4)cc3)n2)cc1 [GSK1229496] | > 10
15 | FC(F)(F)c1ccccc1-c1cc(-c2c[nH]nc2-c2ccccn2)ccn1 [GW679396] | > 10
16 | CS(=O)(=O)CCNCc1nc(-c2ccc3ncnc(Nc4ccc(OCc5ccccc5)c(Cl)c4)c3c2)cs1.Cl [GW582764] | > 10
17 | Cc1ccccc1-c1cc(-c2c[nH]nc2-c2ccccn2)ccn1 [GW680061] | > 10
18 | COc1ccc(Nc2nccc(N3CCC(NC(=O)c4cc5ccccc5s4)C3)n2)cc1 (stereo not shown) [GSK1379738] | > 10
19 | COc1cccc(C2=C(Nc3cc(Cl)c(O)c(Cl)c3)C(=O)NC2=O)c1 [SB-390767] | > 10

— paper PMC5540273 (PLoS ONE, 2017)
